Source: PubChem BioAssay (National Center for Advancing Translational Sciences (NCATS))
VP16 counter: counter-screen for ROR gamma inhibitors: Gal4-VP16 reporter. Drosophila S2 Gal4-VP16 UAS-luciferase, luminescence, 20 h. Potency, µM (series often up to 53.6 µM), usual class: inhibitors. 310,000 tested, 3.5% active. AID 2546;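 also: Gal4-VP16 expression switched on by copper sulfate through the metallothionein promoter; nearly all actives have a fitted effect of over 50% in size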
RORg inh: inhibitors of mouse ROR gamma transcriptional activity; Drosophila S2 Gal4-RORgamma UAS-luciferase reporter, 20 h; Potency, µM (series often up to 53.6 µM), usual class: inhibitors; 310,000 tested, 5.4% active; AID 2551; also: nearly all actives have a fitted effect of over 60% in size
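Luminescence from a UAS-regulated Photinus luciferase reporter in stably transfected Drosophila Schneider cells is measured; decreased signal marks ROR gamma inhibition. Fusion expression is induced by 700 uM copper sulfate for 20 hr.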
FBPA coupling cs: counter-screen for Giardia aldolase inhibitors: coupling enzyme system; activity change, negative = inhibition, % at 58.2 µM, hits read low; 290,000 tested, 0.67% active; coupling enzyme system counterscreen, AmpLite Red fluorescence; in the data active = activity change below about -30%
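Counterscreen lacking aldolase: glyceraldehyde-3-phosphate coupling-enzyme reagent preincubated 10 min at RT with compound (at 57.5 uM final), then substrate/coupling system with AmpLite Red added; fluorescence read at 525/598 nm after 20 min RT.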
TSHR antagonist: antagonists of human thyroid stimulating hormone receptor. 330,000 tested, 0.2% active. AID 504810. TSHR-expressing cells, TSH-stimulated cAMP HTRF, 2 h; active compounds read low. activity change, negative = inhibition, % at 11.5 µM;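 active = activity change below a set negative limit, meaning inhibition stronger than a set level, cut at about -70% in these data; inconclusive = activity change between two set negative limits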
Target sequence (P16473 whole entry, looked up): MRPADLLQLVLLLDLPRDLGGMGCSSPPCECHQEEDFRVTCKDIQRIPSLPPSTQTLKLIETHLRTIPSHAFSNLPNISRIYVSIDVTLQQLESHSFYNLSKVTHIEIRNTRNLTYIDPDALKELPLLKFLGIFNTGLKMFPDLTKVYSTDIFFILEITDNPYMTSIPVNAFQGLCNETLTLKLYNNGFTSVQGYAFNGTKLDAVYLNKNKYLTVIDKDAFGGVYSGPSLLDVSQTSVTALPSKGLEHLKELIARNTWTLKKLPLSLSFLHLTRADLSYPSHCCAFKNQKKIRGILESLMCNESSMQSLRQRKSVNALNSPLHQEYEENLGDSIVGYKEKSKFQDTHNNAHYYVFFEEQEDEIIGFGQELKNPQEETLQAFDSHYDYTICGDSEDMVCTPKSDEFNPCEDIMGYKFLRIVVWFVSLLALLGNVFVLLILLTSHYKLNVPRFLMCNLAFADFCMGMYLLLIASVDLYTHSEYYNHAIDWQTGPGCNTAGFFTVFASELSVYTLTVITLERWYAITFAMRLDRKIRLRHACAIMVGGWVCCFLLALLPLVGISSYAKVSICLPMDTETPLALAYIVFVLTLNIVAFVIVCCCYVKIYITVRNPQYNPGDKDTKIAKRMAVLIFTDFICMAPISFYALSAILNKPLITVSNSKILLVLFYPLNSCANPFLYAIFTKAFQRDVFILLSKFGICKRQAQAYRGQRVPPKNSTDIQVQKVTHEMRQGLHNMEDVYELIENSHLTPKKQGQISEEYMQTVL
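Antagonism was scored as loss of TSH-driven cAMP in TSHR cells, stimulated with 4nM TSH (EC80) for 2 hours at 37 deg C and detected by homogeneous HTRF competition immunoassay.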
ELG1 DNA repair: ELG1-dependent DNA repair inhibition. 330,000 tested, 2.3% active. Potency, µM (top dose mostly 46.1 µM), actives largely listed as inhibitors. HEK293T ELG1-luciferase reporter, luminescence, 16 h; DNA damage induced by 5-fluorouridine. AID 504467; also: nearly all actives have a fitted effect of over 55% in size
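HEK293T cells expressing luciferase-tagged ELG1 (2,000/well) received 5-Fluorouridine plus compound or DMSO for 16 hr at 37 °C. Luciferase was read by ONE-Glo luminescence after 30 min at room temperature.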
Large screens that a line does not name were inactive; ! = not active in a repeat. Sampled rows, rich in hits. Any-hit rate of the full collection: about 8%. Unless noted, calls follow the shape of the dose curve; as a rule, active = well fitted curve in the direction sought with a large enough effect; inconclusive = small, poorly fitted or top-dose-only effect, or another doubt; inactive = no such curve, though single readings can be large; an effect the other way counts as inactive or inconclusive.

O=C(/C=C(\O)c1ccccc1)C(=O)NNC(=O)c1ccccc1[N+](=O)[O-]	VP16 counter inconclusive
CC(C)(C)C1CCc2onc(C(=O)Nc3cnn(Cc4ccc(F)cc4)c3)c2C1 (stereo unspecified)	VP16 counter 16µM, RORg inh inconclusive
CC[n+]1ccc(/C=C/c2c[nH]c3ccccc23)cc1	VP16 counter 13µM, ELG1 DNA repair inconclusive
FC(F)(F)c1ccccc1-n1c(-c2ccco2)n[nH]c1=S	VP16 counter inconclusive, RORg inh 14µM, ELG1 DNA repair inconclusive
CCOC(=O)c1sc(NC(=S)NC(=O)C2CC2)cc1C	VP16 counter 1µM, RORg inh 1µM, ELG1 DNA repair inconclusive
Cc1cc(NCCN2CCOCC2)n2ncc(-c3ccccc3)c2n1	VP16 counter 10µM, RORg inh 3.55µM, ELG1 DNA repair inconclusive
COc1ccc(NC(=O)c2c(-c3c(Cl)cccc3Cl)noc2C)c(OC)c1	ELG1 DNA repair 23µM
CCOC(=O)CSc1ccc(C(=O)NCCCN2CCOCC2)cc1[N+](=O)[O-]	none
COc1ccc(S(=O)(=O)c2cnc3ccccc3n2)cc1	VP16 counter inconclusive, RORg inh 11µM
Cc1cccc(NC(=O)c2cnc3ccccn3c2=O)c1	VP16 counter inconclusive, RORg inh 2.5µM, ELG1 DNA repair inconclusive
N#CCCn1cc(/C=N/NC(N)=S)c(-c2ccccc2)n1	VP16 counter 7.08µM, RORg inh 6.31µM, ELG1 DNA repair inconclusive
Cc1csc(NC(=O)C2=NN(c3ccccc3)C(=O)CC2)n1	none
Cc1cc(=O)n(C(C)(C)C)c(=O)n1Cc1ccccc1	none
COc1ccc(/C=C/C(=O)Nc2cccc(C(C)=O)c2)cc1	VP16 counter 6.31µM, RORg inh 3.16µM, ELG1 DNA repair inconclusive
Nc1c(N=Nc2ccc(-c3ccc(N=Nc4cc(S(=O)(=O)O)c5ccccc5c4N)cc3)cc2)cc(S(=O)(=O)O)c2ccccc12	VP16 counter inconclusive (no result: TSHR antagonist, ELG1 DNA repair)
CC(=O)Nc1ccc(NC(=O)c2ccc(S(=O)(=O)N(C)c3ccccc3)cc2)cc1	ELG1 DNA repair inconclusive (no result: VP16 counter, RORg inh, FBPA coupling cs)
CC1Cc2ccccc2N1C(=O)CSc1nnc2n1C(C)(C)Cc1ccccc1-2 (stereo unspecified)	ELG1 DNA repair inconclusive
Cc1cc(SCC#N)n2nc(C)c(-c3ccc(Cl)cc3)c2n1	VP16 counter inconclusive, RORg inh 15.8µM
O=C(N/N=C/c1ccc(-c2cccc([N+](=O)[O-])c2)o1)[C@H]1C[C@@H]1c1ccccc1	ELG1 DNA repair inconclusive
COc1cc(-c2nnc3n2N=C(c2ccccc2)CS3)cc(OC)c1OC	ELG1 DNA repair 9.2µM
COc1ccc(/C=C(/NC(=O)c2ccco2)C(=O)N2CCCCCC2)cc1OC	none (no result: FBPA coupling cs)
COc1cc(C(=O)Nc2ccc3c(c2)N(C(=O)CCN(C)C)c2ccccc2CC3)cc(OC)c1OC	ELG1 DNA repair inconclusive
CCN(CC)CCCC(C)Nc1nc(C)cc(Nc2ccc3nc(C)cc(N)c3c2)n1 (stereo unspecified)	none (no result: TSHR antagonist, ELG1 DNA repair)
CCOc1ccccc1Nc1nnc(SCC(=O)NC2CCS(=O)(=O)C2)s1 (stereo unspecified)	ELG1 DNA repair inconclusive (no result: VP16 counter, RORg inh, FBPA coupling cs)
Cc1nn(Cc2ccc(F)cc2)c(C)c1NC(=O)c1noc2c1CCCCC2	ELG1 DNA repair 18µM
Cc1nn(-c2ccccc2)c(C)c1/C=C/C(=O)OCC(=O)NC1CCS(=O)(=O)C1 (stereo unspecified)	ELG1 DNA repair inconclusive
C=CC1=C2C=C(C3CC3)N(Cc3ccco3)C=C2C(=O)C(C)(OC(=O)c2ccco2)C1=O (stereo unspecified)	none (no result: VP16 counter, RORg inh, TSHR antagonist, ELG1 DNA repair)
Cc1cc(NC(=O)CSCc2nc(-c3cccc(F)c3)oc2C)no1	none
Cc1nc2cc(-c3ccccc3)nn2c(C)c1CCC(=O)NCc1ccco1	ELG1 DNA repair inconclusive
O=C(CN(CC1CCCO1)C(=O)CNS(=O)(=O)c1ccccc1)NCCc1ccccc1 (stereo unspecified)	none
COc1ccc(C(=O)Nc2ccccc2C(=O)NC(Cc2ccc(O)cc2)C(=O)NNC(=O)c2ccc(C)cc2)cc1 (stereo unspecified)	ELG1 DNA repair 8.2µM
Cc1nn2c(N3CCCC3)cc(C(C)C)nc2c1-c1ccccc1	RORg inh 14µM
CC1(C)CC(=O)c2sc(NC(=O)c3ccccc3)nc2C1	ELG1 DNA repair inconclusive
CC1C(=O)N(Cc2cccc(F)c2)c2ccccc2N1C(=O)c1ccccc1 (stereo unspecified)	ELG1 DNA repair 23µM
Cc1ccc(OCc2cc(C(=O)N3CCN(CC(=O)NC(C)C)CC3)no2)cn1	ELG1 DNA repair inconclusive
Cc1ccc(NC(=O)CSCC(=O)Nc2ccccc2C(=O)NC2CC2)cc1	none (no result: VP16 counter, RORg inh, FBPA coupling cs)
CCC(C)N(C(=O)CSc1nnc(COc2ccccc2F)n1N)C1CCS(=O)(=O)C1 (stereo unspecified)	none (no result: VP16 counter, RORg inh, FBPA coupling cs)
Cc1cccnc1NC(=S)NC(=O)/C=C/c1ccco1	VP16 counter 7.94µM, RORg inh 2.82µM, ELG1 DNA repair inconclusive
CN(c1ccccc1)S(=O)(=O)c1cccc(NC(=O)c2nn(C)c(=O)c3ccccc23)c1	ELG1 DNA repair 18.3µM (no result: VP16 counter, RORg inh, FBPA coupling cs)
COc1cc2c(cc1OC)CN(c1ccc([N+](=O)[O-])cc1Cl)CC2	VP16 counter 18µM, RORg inh inconclusive
COc1cccc(C(=O)NN=C2CCCC2)c1	none
O=C(NNc1ccccn1)C(=O)NNS(=O)(=O)c1ccc(F)cc1	ELG1 DNA repair 21µM
COc1ccccc1NS(=O)(=O)c1cccc(NC(=O)c2ccc3ccccc3n2)c1	VP16 counter inconclusive, RORg inh inconclusive, TSHR antagonist inconclusive, ELG1 DNA repair 18.4µM
Cc1cc(NC(=O)/C=C/c2cccc(F)c2)n(-c2nc3ccccc3[nH]2)n1	VP16 counter 2.82µM, RORg inh 1.58µM, ELG1 DNA repair inconclusive
Cc1ccc(NC(=O)c2cc(C)n(-c3ccccc3)c2C)cc1	VP16 counter 6.31µM, RORg inh 4.47µM, ELG1 DNA repair inconclusive
O=C(/C=C/c1cn(-c2ccccc2)nc1-c1cccnc1)N1CCCC1	ELG1 DNA repair 13µM
O=[N+]([O-])c1cccc(-c2n[nH]c(=S)n2-c2ccccc2)c1	RORg inh 7.08µM
Cc1ccccc1OCC(O)CN1CCN(CC(O)COc2ccccc2C)C(C)C1 (stereo unspecified)	none
CCOc1cccc(CNc2ccc(O)cc2)c1OCc1ccc(Cl)cc1Cl	VP16 counter inconclusive, RORg inh 16µM, FBPA coupling cs -50, ELG1 DNA repair inconclusive
COc1ccc(Cl)cc1NC(=O)CSc1nc(N2CCOCC2)nc(N2CCOCC2)n1	ELG1 DNA repair 26µM (no result: FBPA coupling cs)
COC(=O)CSc1nnc(-c2sc3ccccc3c2Cl)o1	VP16 counter 20µM, RORg inh inconclusive
COc1ccc(C(=O)NC(=S)NNC(=O)c2ccncc2)cc1Br	none (no result: VP16 counter, RORg inh, FBPA coupling cs)
CC(OC(=O)c1cccc(-n2cnnn2)c1)C(=O)Nc1ccc(N(C)C)cc1 (stereo unspecified)	none (no result: VP16 counter, RORg inh, FBPA coupling cs)
Cc1ccc(CN2CCNC(=O)C2CC(=O)NCc2cc(C)n(C)n2)cc1 (stereo unspecified)	none (no result: FBPA coupling cs)
COc1ccc(NC(=O)c2nc[nH]c2C(=O)NCc2ccccc2)cc1	none (no result: VP16 counter, RORg inh, FBPA coupling cs)
CC(=O)NC12CC3CC(C1)CC(C(=O)OCC(=O)c1ccc4c(c1)OCCO4)(C3)C2	VP16 counter inconclusive, RORg inh 14.1µM, ELG1 DNA repair inconclusive
O=c1[nH]nc(Sc2ncnc3sccc23)n1CCc1ccccc1	VP16 counter inconclusive, RORg inh 16µM, ELG1 DNA repair inconclusive
CC(C)(C)c1ccc(S(=O)(=O)/C=C/C#N)cc1	none (no result: VP16 counter, RORg inh, FBPA coupling cs, ELG1 DNA repair)
